According to PubChem BioAssay (NCI):
The panel holds about 83,000 compounds, 20% with a hit somewhere; the sample as a whole holds those more often.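 Results are percent growth after 48 hours of single-concentration exposure. 100 means growth as in untreated cells, lower positive values show inhibition; negative values down to -100 show cell death.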 A number with no mark means an inactive call. The source made the active and inactive calls. The calls were made as follows: active = growth percent below 10; inactive = the rest.

Assays:
Assay in all cases: NCI-60 one-dose screen, 48 h (100 = growth as untreated, 0 = no growth, -100 = all killed)
SK-MEL-2 melanoma = settings: 10 µM unless noted
EKVX NSCLC = settings: 10 µM unless noted
SN12C renal = settings: 10 µM unless noted
UO-31 renal = settings: 10 µM unless noted
TK-10 renal = settings: 10 µM unless noted
ACHN renal = settings: 10 µM unless noted
CAKI-1 renal = settings: 10 µM unless noted
A498 renal = settings: 10 µM
HL-60(TB) leukemia = settings: 10 µM unless noted
CCRF-CEM leukemia = settings: 10 µM unless noted
MOLT-4 leukemia = settings: 10 µM unless noted
SR leukemia = settings: 10 µM unless noted
RPMI-8226 leukemia = settings: 10 µM unless noted
OVCAR-5 ovarian = settings: 10 µM unless noted
OVCAR-4 ovarian = settings: 10 µM unless noted
SK-OV-3 ovarian = settings: 10 µM unless noted
IGROV1 ovarian = settings: 10 µM unless noted
OVCAR-3 ovarian = settings: 10 µM unless noted
HS 578T breast = settings: 10 µM unless noted
OVCAR-8 ovarian = settings: 10 µM unless noted

| SMILES | growth (SK-MEL-2 melanoma) [%] | growth (EKVX NSCLC) | growth (SN12C renal) | growth (UO-31 renal) | growth (TK-10 renal) | growth (ACHN renal) | growth (CAKI-1 renal) | growth (A498 renal) | growth (HL-60(TB) leukemia) | growth (CCRF-CEM leukemia) | growth (MOLT-4 leukemia) | growth (SR leukemia) | growth (RPMI-8226 leukemia) | growth (OVCAR-5 ovarian) [%] | growth (OVCAR-4 ovarian) | growth (SK-OV-3 ovarian) | growth (IGROV1 ovarian) | growth (OVCAR-3 ovarian) | growth (HS 578T breast) | growth (OVCAR-8 ovarian) |
| --- | --- | --- | --- | --- | --- | --- | --- | --- | --- | --- | --- | --- | --- | --- | --- | --- | --- | --- | --- | --- |
| CN1CCCCC1C(C)(O)c1ccccc1 (stereo not given) | 106 | 96.3% | 102% | 92.5% | 94.9% | 108% | 96.4% | 101% | 114% | 112% | 102% | 113% | 114% | 94.2 | 99.8% | 97.8% | 99.8% | 111% | 108% | – |
| CC(C)(N)Cc1ccccc1 | 108 | 99.1% | 108% | 84.7% | 96.5% | 106% | 97.6% | 111% | 94.9% | 100% | 103% | 100% | 99.9% | 109 | 112% | – | 106% | 112% | 96.6% | 106% |
| CCC(CC)CC1(C)CC2(C)CCOC2OO1 (stereo not given) | 94.9 | 103% | 102% | 88.8% | 98% | 111% | 95.7% | 90.8% | 111% | 103% | 113% | 113% | 103% | – | 95.4% | 111% | 114% | 115% | 92.6% | 102% |
| O=C1C2C(C(=O)[N]1[Hg][c]1ccccc1)C1(Cl)C(Cl)=C(Cl)C2(Cl)C1(Cl)Cl (stereo not given) | 50.8 | -7.36% (active) | -71.7% (active) | -77.1% (active) | -95.9% (active) | -98.5% (active) | -87.5% (active) | 32.8% | -18.4% (active) | -23.8% (active) | -2.76% (active) | -23.6% (active) | -40.8% (active) | 73 | 5.55% (active) | 62.1% | -39.3% (active) | -85.5% (active) | -14.1% (active) | -47.4% (active) |
| O=C(N/N=C/c1ccc(N(CCCl)CCCl)cc1)c1cccc2ccccc12 | 81.2 | 85.2% | 73.8% | 78.7% | 87.7% | 80.7% | 80.5% | -9.28% (active) | 29.5% | 56.6% | 51.4% | 24.2% | 73.9% | 93 | 88.5% | 69.1% | 79.2% | 61.8% | 69.4% | – |
| O=C(CN1CCN(C(=O)c2ccco2)CC1)Nc1ccc(Cl)cc1C(=O)c1ccccc1Cl | 46.6 | 94.3% | 105% | 35.3% | 132% | 81.3% | 91.7% | 83.8% | 49.4% | 163% | 54.2% | 72.7% | 53.6% | 95.9 | 87.5% | 112% | 57.8% | 115% | 78.3% | 87.1% |
| CCCCOc1ccc(C(N)Cc2ccccc2)cc1 (stereo not given) | 107 | 91.8% | 95.4% | 74.6% | 98% | 90.5% | 84.1% | 65% | 84.7% | 98.5% | 85.5% | – | 80.5% | 95.9 | 107% | 114% | 88.2% | 102% | 91% | 97.6% |
| O=C(O)C(O)C(O)C1[O][Sb]([c]2ccc([N+](=O)[O-])cc2)[O]C1CO (stereo not given) | 115 | 105% | 90.4% | 96.4% | 98.4% | 101% | 102% | 83.6% | 92.8% | 98.5% | 98.2% | 102% | – | 103 | 112% | 129% | 111% | 114% | – | 105% |
| CC[C@H](C)[C@H](NC(=O)c1cccn1C)C(=O)N(C)[C@H](C[C@@H](OC(C)=O)c1nc(C(=O)N[C@@H](Cc2ccccc2)C[C@H](C)C(=O)OC)cs1)C(C)C | 20.4 | 54.3% | 24.2% | 38.9% | 27.5% | 30% | 25.1% | -2.8% (active) | -36.7% (active) | 18.7% | 16.2% | 14.4% | – | 43.5 | 46.9% | 10.8% | 23% | -3.92% (active) | 27% | 15.6% |
| O=C1CC2(CC3(Cl)C(Cl)=C(Cl)C2(Cl)C3(Cl)Cl)C(=O)O1 (stereo not given) | 121 | 95.7% | 107% | 63.5% | 98.7% | 105% | 97.9% | 98.9% | 97.1% | 114% | 96.5% | – | 105% | 94.4 | 116% | 112% | 105% | 114% | – | 104% |
| COc1cccc2c1c(C(=O)C(=O)Nc1cc(C)no1)cn2Cc1ccc(F)cc1 | 75.1 | 78.9% | 62.2% | 57.5% | 82.6% | 88.6% | 86.7% | 91.1% | 1.01% (active) | 66.6% | 32.5% | – | 20.7% | 76.1 | 90.9% | – | 37% | 3.35% (active) | 53.3% | 81.7% |
| CCCCCCCCCCCCCCCCCCOc1ccccc1COP(=O)(O)OOCC[N+](C)(C)C | 35.9 | 11.4% | -6.04% (active) | 38.5% | 3.59% (active) | 8.89% (active) | 1.63% (active) | 52.6% | -42% (active) | -12.8% (active) | -36.1% (active) | -8.81% (active) | – | 40.5 | 34.6% | 36.2% | -74.1% (active) | -29.2% (active) | 15.6% | -30.5% (active) |
| Cc1ccccc1NC(=NCCCN1CC1)Nc1ccccc1C | 114 | 96.8% | 92.1% | 73.3% | 99.7% | 90.1% | 77.5% | 91.7% | 95.9% | 89.7% | 70.8% | 69.7% | – | 123 | 88.9% | 79.9% | 82% | 90.4% | 97.4% | 82.6% |
| COc1ccc(/C=C/c2cc(OC)c(OC)c(OC)c2)cc1NC(=O)/C=C/c1ccc(F)cc1 | 49.6 | 47.3% | 39.6% | 39% | 88.4% | 48.4% | 33.9% | -3.96% (active) | -20% (active) | 11% | 13.5% | – | 51.8% | 57.5 | 61.4% | -29% (active) | 46.9% | -10.9% (active) | 5.66% (active) | 36.7% |
